S1P1 ag pot – agonists and agonism potentiators of human S1P1 receptor. P21453. S1P1 CRE-bla cells, forskolin, beta-lactamase FRET, potentiator mode; S1P1 agonist co-added at EC20, 2 nM; 100% = saturating reference agonist, 0% = basal. activation, % at 9.5 µM. 56,000 compounds, 0.57% hits;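 active = activation above a cutoff set at the mean activation of all tested compounds plus 3 SD, cut at about 54% in these data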;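 note: forskolin at 4 µM as EC80 and the EC20 agonist is SEW2871; 100% = SEW2871 at its EC100 plus forskolin at EC80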
TNAP act mid DEA – activates human TNAP at intermediate phosphate acceptor concentration; activation factor at 20 µM; P05186; 64,000 tested, under 10 active; purified TNAP, CDP-star luminescence, 100 mM DEA, 30 min; stronger effect = higher value; scale: 0 levamisole-inhibited, 1 vehicle-only enzyme;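 active = activation factor of at least 2 at 20 µM, relative to controls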
Target sequence (P05186 whole entry, looked up): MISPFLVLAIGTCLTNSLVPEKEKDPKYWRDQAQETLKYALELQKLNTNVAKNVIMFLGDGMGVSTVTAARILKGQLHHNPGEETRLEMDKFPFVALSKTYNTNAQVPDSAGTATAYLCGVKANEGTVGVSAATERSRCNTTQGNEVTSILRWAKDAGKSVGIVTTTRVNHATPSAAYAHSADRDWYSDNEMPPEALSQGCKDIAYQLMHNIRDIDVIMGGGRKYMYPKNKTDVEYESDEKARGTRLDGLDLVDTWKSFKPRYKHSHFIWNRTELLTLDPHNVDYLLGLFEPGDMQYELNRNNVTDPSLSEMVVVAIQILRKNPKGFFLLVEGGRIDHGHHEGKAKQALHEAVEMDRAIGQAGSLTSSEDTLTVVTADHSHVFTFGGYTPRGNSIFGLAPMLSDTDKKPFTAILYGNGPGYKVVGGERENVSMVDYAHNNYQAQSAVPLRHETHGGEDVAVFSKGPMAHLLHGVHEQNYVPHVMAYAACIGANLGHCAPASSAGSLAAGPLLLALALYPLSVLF
SK-BR-3 tox 24h – SK-BR-3 proliferation inhibitors; viability, % at 10 µM; SK-BR-3 viability, CellTiter-Glo ATP luminescence, 24 h; stronger effect = lower value; 41,000 compounds, 0.47% hits;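 active = viability at or below the median of all test compounds minus 3 SD, in both replicates if run twice, cut at about 45% in these data; inconclusive = duplicate replicates that disagree with each other; inactive = viability above that cutoff in every replicate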;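 note: 100% = median untreated cell wells and 0% = median positive control drug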
Her2 expr inh – inhibitors of human Her2 kinase expression; SKBR-3 HER2 protein level, AlphaScreen, 18-24 h; stronger effect = lower value; HER2 level % of control, % at 10 µM; 65,000 compounds, 0.69% hits; AID 645;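 active = HER2 level under 5% of the carrier-only control; inconclusive = no clear call, values can overlap the other calls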;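 note: 100% = DMSO carrier and 0% = 500 nM PU-H71 HSP90 inhibitor; lower value means stronger loss of Her2 protein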
Hsp90 block – displaces geldanamycin probe from tumor Hsp90. P07900. NCI-N417 lysate Hsp90, Cy3B-geldanamycin FP displacement. inhibition, % at 30 µM. 64,000 compounds, 0.35% hits. AID 429;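 active = inhibition above 50%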;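 note: 0% = tracer plus lysate wells and 100% = tracer alone without lysate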
BAP1 inh – inhibitors of human BAP1 deubiquitinase; Q92560; recombinant BAP1, Ub-AMC hydrolysis fluorescence kinetic; stronger effect = lower value; activity remaining (% of control), % at 20 µM; 72,000 compounds, 0.48% hits; AID 436;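 active = activity remaining at or below 50% of control, provided the compound also passes the data quality filters; inactive = the rest, including low values that fail the filters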;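 note: 100% = DMSO wells rate and 0% = substrate alone blank rate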
BAP1 inh conf – confirmation of human BAP1 enzyme inhibitors | shares compounds with BAP1 inh | 310 compounds, 8% hits | % of control activity, % at 20 µM | purified BAP1, Ub-ethyl ester hydrolysis, HPLC; stronger effect = lower value | AID 753;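 active = percent of control activity at or below 60%; inconclusive = HPLC trace unusable from injection failure or solvent front hiding peaks; inactive = the rest, plus ubiquitin peak ratio over a set limit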
* hit, by the source's call; ? = inconclusive; . = no result shown. A selection: hits, their analogues and other compounds. The true share with any hit is near 1.9%.

SMILES	S1P1 ag pot	TNAP act mid DEA	SK-BR-3 tox 24h	Her2 expr inh	Hsp90 block	BAP1 inh	BAP1 inh conf
CCC(c1nnnn1C1CCCC1)N(Cc1cccs1)Cc1cc2cc(C)ccc2[nH]c1=O (stereo unspecified)	7.4	0.9	.	43.4	-6.7	36.6*	76.4
COc1ccc2nc(N3CCC(O)CC3)c(C#N)cc2c1	-6.2	1.1	121.3	111.8	-5.6	67.8	.
Cc1ccc2cc(CN(Cc3ccc(F)cc3)Cc3nnnn3C3CCCC3)c(=O)[nH]c2c1	-2.4	0.9	.	86.5	-2.9	46.9*	86.0
CCc1cccc2c(C#N)cn(CC(=O)NCc3ccco3)c12	6.2	1	104.6	122.3	-5.7	73.8	.
Cc1cc2nnc(SC3CCOC3=O)n2c2ccccc12 (stereo unspecified)	.	0.9	.	114.6	-2.9	92.7	.
Cc1occc1-c1nnc(SCC(=O)c2ccc(F)cc2)n1Cc1ccco1	-26.8	0.9	67.0	75.9	-2.2	96.0	.
CC1(C)CC(=O)C(CC2=C(O)CC(C)(C)CC2=O)=C(O)C1	3.5	1	112.0	104.3	-0.3	106.5	.
CCCCCCNC(=O)C(C#N)c1nc2ccccc2nc1N1CCCC1 (stereo unspecified)	22.0	0.8	72.4	105.2	2.1	38.4*	70.4
C=CCn1c(-c2cc(OC)c(OC)c(OC)c2)n[nH]c1=S	-8.5	0.9	100.9	95.1	-0.3	44.0*	87.0
O=C(CSc1nnc(C2CCCCC2)n1Cc1ccccc1)NCc1ccco1	-8.1	1	87.0	67.7	-6.4	102.1	.
CCC(C)C(=O)Nc1nnc(-c2cccs2)s1 (stereo unspecified)	-15.5	1	85.1	86.2	-1.0	39.2*	91.6
Cc1nnc(SCc2nc3ccccc3s2)n1-c1ccccc1	5.2	0.9	.	80.7	-11.2	105.5	.
COC(=O)CC1=C(C(=O)OC)C(c2ccncc2)C(C#N)=C(N)O1 (stereo unspecified)	9.8	0.9	88.1	69.0	-3.5	66.0	.
O=C(c1ccco1)[C@@H]1[C@@H]2C(=O)N(c3ccc(Br)cc3)C(=O)[C@@H]2C2c3ccccc3C=CN21 (stereo partly specified)	15.0	0.9	91.9	64.3	-24.0	27.7*	91.2
O=C(Nc1ccc(F)cc1F)c1cc2n(n1)C(C(F)(F)F)C1CCCCC1N2 (stereo unspecified)	.	0.9	81.3	63.4	-2.2	37.7*	117.4
COc1ccccc1-c1nc(-c2ccc(Br)cc2)no1	78.4*	0.9	82.7	73.2	-0.4	88.8	.
CC(=O)C(C(C)=O)c1c(Cl)c(O)c(O)c2c(C(=O)c3ccccc3)coc12	40.4	0.8	117.1	5.2	20.5	48.2*	64.4
CCn1c(SCC(=O)c2cc(OC)ccc2OC)nc2c1c(=O)n(C)c(=O)n2C	-19.2	0.8	92.7	108.1	-1.4	104.2	.
Cc1ccc(Cl)cc1N1CCN(C(c2cccnc2)c2nnnn2C2CCCCC2)CC1 (stereo unspecified)	-1.4	0.9	84.0	68.7	1.5	83.7	.
COc1cccc(C(c2nnnn2CCc2ccccc2)N2CCN(c3ccccc3)CC2)c1OC (stereo unspecified)	13.2	0.9	47.1	70.0	1.8	93.0	.
Cc1[nH]nc2c1-c1nc3ccccc3nc1C(C)(C)C2	9.9	0.9	98.9	87.0	-4.6	.	.
Cc1ccc2[nH]c(=O)c(CN(CC3CCCO3)S(=O)(=O)c3cccc4nsnc34)cc2c1 (stereo unspecified)	-7.3	0.9	.	82.1	-0.1	88.8	.
COc1ccc(Cl)cc1NC(=O)C1=C(C)NC(=S)NC1c1ccccc1F (stereo unspecified)	.	.	.	.	.	71.3	.
O=C(NCCCc1ccccc1)c1ccncc1	-6.3	0.9	93.5	-5.5*	-2.4	97.5	.
Cc1ccc2cc(CN(Cc3ccccc3)Cc3nnnn3C3CCCC3)c(=O)[nH]c2c1	1.3	0.9	.	66.8	-5.1	47.4*	90.3
Cc1cccc(OCC(=O)Nc2ccc(N3CCN(S(C)(=O)=O)CC3)cc2)c1C	-1.8	0.9	106.9	121.9	2.0	39.8*	97.9
CCOC(=O)C1CCN(c2nc3cc(OC)ccc3cc2C#N)CC1	1.1	0.9	99.9	104.9	-3.0	43.7*	116.8
